Measurements published in PubChem BioAssay AID778 (Sanford-Burnham Center for Chemical Genomics, 2007).
Screen size: about 96,000 compounds; about 20,000 (21%) were called active.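 How the source made its calls: active means CYP2C19 inhibition above a set limit at 5 µM in the primary screen (cut at about 50% in these data); inactive means the rest.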 The list is a sample of the results.

molecular target: Cytochrome P450 2C19 (Homo sapiens) (UniProt P33261); test: blockers of cytochrome P450 2C19 activity – biochemical, luminescence, ADME assay, primary screen (AID 778); settings: CYP2C19 Supersomes, luciferin-H EGE luminescence, 30 min; at 5 µM; active compounds read high;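 further: plate controls were negative control wells for no effect and 2.5 mM tranylcypromine positive control for full effect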
Sequence (P33261 whole entry, looked up): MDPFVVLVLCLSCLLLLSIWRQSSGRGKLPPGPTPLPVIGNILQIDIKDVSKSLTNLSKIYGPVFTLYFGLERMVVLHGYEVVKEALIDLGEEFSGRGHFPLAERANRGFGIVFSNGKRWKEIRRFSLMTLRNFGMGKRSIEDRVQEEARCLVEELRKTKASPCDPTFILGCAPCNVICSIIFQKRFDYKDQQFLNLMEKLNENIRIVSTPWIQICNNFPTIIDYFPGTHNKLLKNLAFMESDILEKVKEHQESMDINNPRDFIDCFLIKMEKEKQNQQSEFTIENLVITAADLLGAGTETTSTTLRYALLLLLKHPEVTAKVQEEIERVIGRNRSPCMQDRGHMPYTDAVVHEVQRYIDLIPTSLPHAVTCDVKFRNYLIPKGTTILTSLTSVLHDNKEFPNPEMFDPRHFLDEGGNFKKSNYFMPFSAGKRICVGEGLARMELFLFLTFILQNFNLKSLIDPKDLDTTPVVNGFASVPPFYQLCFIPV

inhibition, inactive:
O=c1cccc(-c2ccc(Br)cc2)o1 -9.6%, Cc1ccc(NC2=NC(c3ccccc3)n3c(nc(C)cc3=O)N2)cc1 (stereo unspecified) 42.1%, CCCc1[nH]nc2c1C(c1ccc(OC)c(Cn3nc(C)c(Br)c3C)c1)C(C#N)=C(N)O2 (stereo unspecified) 8%, Cc1ccccc1NC(=S)Nc1cccc([N+](=O)[O-])c1 46.2%, CCN(CC)Cc1cc(C(C)=O)ccc1O -2.4%, CCOc1ccc2nc(SC(CC)C(=O)Nc3cc(C)on3)sc2c1 (stereo unspecified) 0.6%, COc1ccccc1CNC(=O)C1CCN(S(C)(=O)=O)CC1 2.2%, COC(=O)c1ccc(Cc2ccccc2)o1 -1.3%, CC(C)c1ccc(-c2nn[nH]n2)cc1 25.4%, Cc1nc(SCC(=O)Nc2cc(C)on2)c2c3c(sc2n1)CCCC3 7%, Cc1cccc(OCc2nnc(SCC(=O)N3CCN(C(=O)c4ccco4)CC3)n2C)c1C 1.1%, O=S(=O)(O)c1nc2ccccc2n1Cc1ccc(Cl)cc1 2.7%, Cc1nc(C)c2c(c1C(F)(F)F)-c1ccccc1C2(F)F -21.2%, CCCCc1c(O)nc2n(c1=O)CCS2 -19.9%, Cn1c(=O)c2c(SCC(=O)N3CCOCC3)nc(C3CC3)nc2n(C)c1=O 8.8%, CCc1ccc(NC(=O)CSc2nnc(-c3cnccn3)n2Cc2ccco2)cc1 21.4%, COc1ccc(C(=O)Nc2cc(C)ccc2NC(=O)COc2ccccc2)cc1 17%, COc1cc2c(cc1OC)C(c1ccc(C)o1)CC(=O)N2 (stereo unspecified) -11%, CCCNC(=O)c1c(N)n(-c2ccc(S(N)(=O)=O)cc2)c2nc3ccccc3nc12 -13.2%, Cc1nc([N+](=O)[O-])nn1C12CC3CC(CC(Br)(C3)C1)C2 15.2%, CCOc1ccc2[nH]c(=O)c(CN(CCCO)C(C)=O)cc2c1 -11.4%, Cc1nc(NCc2ccccc2)c(C(N)=O)c2c1COC(C)(C)C2 48.5%, CCOc1ccc(NC(=O)N(CC(C)C)CC(C)C)cc1 11.8%, Cc1cc(C)nc(SCc2nnc(SCC(=O)OC3CCCCC3)o2)n1 32.2%, CCN1C(=O)/C(=C\N2CCN(c3cccc(Cl)c3)CC2)SC1=S 13%, CC(C)NC(=O)c1ccc(Sc2ccccc2)c([N+](=O)[O-])c1 36.8%, COc1ccccc1NC1=NC2(CCCC2)N=C(N)N1 -6%, CCOC(=O)N1CCN(C(=O)c2ccc(S(=O)(=O)c3ccc(C)cc3)c(NC(C)=O)c2)CC1 5.6%, CC1(C)CC(=O)c2cc(OCC(=O)NCC3CCCO3)ccc2O1 (stereo unspecified) 16.2%, Cc1ccc(S(=O)(=O)Cn2nnnc2CN2CCN(Cc3ccc4c(c3)OCO4)CC2)cc1 24.5%, CCCCNc1nc2ccccc2nc1NS(=O)(=O)c1cccs1 2.4%, CCOC(=O)C1(S(=O)(=O)c2ccc(Cl)cc2)CCN(Cc2ccccc2)CC1 42.5%, CCOC(=O)C1CCN(C(=O)C2CCN(S(=O)(=O)CC)CC2)CC1 -18.2%, COC(=O)c1cccc(NC(=O)CSc2nc(C)cc(=O)[nH]2)c1 20.8%, Cn1c(=O)cc(OCCCC(=O)N2CCN(Cc3ccc4c(c3)OCO4)CC2)c2ccccc21 36.7%, COc1ccccc1C1/C(=C(/O)c2ccc(OC(C)C)cc2)C(=O)C(=O)N1c1cc(C)on1 (stereo unspecified) -7.6%, CCCCc1nc(NCCN)c(C#N)c2c1CSC(C)(C)C2 25.3%, N=c1c2c3c(sc2ncn1N)CCCCC3 -16%, O=C(NC1(C(F)(F)F)N=C2SCCN2C1=O)c1ccco1 (stereo unspecified) -15.5%, Cc1cccn2c(=O)c(/C=C3\SC(=S)N(CC(C)C)C3=O)c(NCCCOC(C)C)nc12 14.7%, CC(C)(C)Oc1ncc(Br)c(OC(C)(C)C)n1 -12.1%, O=S(=O)(NCc1ccccc1Cl)c1cnc[nH]1 22.3%, O=C(Nc1ccc(Cl)cn1)c1cnn2cccnc12 0.1%, Cn1c(-c2sc3cc(C(F)(F)F)cnc3c2-c2ccccc2)n[nH]c1=S 47.3%, CCc1nnc(NC(=O)CCC(=O)NCc2ccccc2OC)s1 -8%, CC(Oc1ccc(Cl)cc1)C(=O)Nc1ncccn1 (stereo unspecified) 30%, Cc1cccc(NC(=O)c2sc3nc4c(c(-c5ccco5)c3c2N)CCC4)c1 13.8%, O=C(Nc1ccc(S(=O)(=O)N2CCCC2)cc1Cl)C1=COCCO1 16.2%, CCOC(=O)N1CCC(Nc2c(NCCN3CCN(c4cccc(Cl)c4)CC3)c(=O)c2=O)CC1 2.4%, CCCCNc1ccc(C(=O)Nc2cccc(C)n2)cc1[N+](=O)[O-] -3%, O=C(Nc1c2c(nn1-c1ccc(F)cc1)CS(=O)C2)C12CC3CC(CC(C3)C1)C2 (stereo unspecified) 9.1%, COC(=O)Cn1cc(C(=O)c2cccs2)c2ccccc21 26%, Cc1ccc(S(=O)(=O)NCC(=O)N(CC(=O)NC(C)(C)C)Cc2cccs2)cc1 -10.5%, CCCNc1ncnc2sc(C)c(C)c12 29.6%, CCC(C)Sc1nc(C)nc2c1c(=O)n(C)c(=O)n2C (stereo unspecified) 32.5%, O=C(CN1C(=O)COc2ccccc21)Nc1ccc(F)cc1 33.4%, COC(=O)c1sccc1-n1cccc1C(=O)C(=O)N1CCCCC1 31.2%, Cc1cccc(NC(=O)c2ccc3ccccc3n2)n1 22.7%, CC(=O)Nc1ccc(S(=O)(=O)N2CCN(C3CCCCCCC3)CC2)cc1 25.7%, Cc1ccc(-c2c3c(=O)n(C)c(=O)n(C)c3cn2-n2cnnc2)cc1 -18.4%, COC(=O)c1cc(C(=O)OC)cc(N2C(=O)CC(N3CCN(c4ccccc4)CC3)C2=O)c1 (stereo unspecified) 12.1%, CCCCn1c(=S)[nH]c2ncccc2c1=O 10.8%, COc1ccc(C(F)(F)F)cc1N/C=C\c1nnnn1-c1ccc(C)cc1 40.8%, Cc1cc(C(=O)COC(=O)CCCN2C(=O)c3ccccc3C2=O)c(C)n1C -0.8%, O=C(Nc1cccc(Cl)c1)Nc1nnc(-c2ccccc2)o1 12.7%, Cc1ccc(Cc2cnc(N)s2)o1 8.3%, CC(NCCO)C(=O)C12CC3CC(CC(C3)C1)C2 (stereo unspecified) -5.4%, N#Cc1nc(N)nc(N(c2ccccc2)c2ccccc2)n1 10.4%, CSc1nnc2c(n1)OC(c1cn(C)c3ccccc13)N(C(C)=O)c1ccccc1-2 (stereo unspecified) 0.8%, COc1cccc2cc(C(C)N(CCCN3CCOCC3)C(=O)Nc3ccc(Cl)cc3)oc12 (stereo unspecified) 48.4%, CC1CC(C)CN(S(=O)(=O)c2cccc(C(=O)N3C(=O)c4cccc(N)c4C3=O)c2)C1 (stereo unspecified) 5.9%, CCSc1nc(-c2ccc(OC)cc2)cc(-c2ccc(OC)cc2)c1C#N 32.3%, Cc1nc2cc(NC(=O)CSc3nc4c(C)cccc4cc3C#N)ccc2s1 6.7%, CC(C)(CNCC(O)c1ccccc1)N1CCOCC1 (stereo unspecified) -1.1%, CCn1c(CSc2nncn2-c2ccc(OC)cc2)nc2cc(S(=O)(=O)N(C)C)ccc21 21.5%, COc1cccc(OC)c1C(=O)Nc1ccc(N2CCCCC2)cc1 -3.6%, COc1ccc(OC)c(N=Cc2c(O)[nH]c3ccccc23)c1 7.7%, O=C(Nc1cccc(Cl)c1)OCc1ccccn1 27.1%, Cc1ccnc(-n2sc3ccccc3c2=O)n1 9.8%

inhibition, active:
Clc1ccc(-c2nnc(-c3ccccc3)nc2N2CCSCC2)cc1 72%, Cn1nc(C(F)(F)F)c(C(=O)Nc2cccc(C(F)(F)F)c2)c1SCc1ccc(Cl)cc1 87.4%, COc1ccccc1N1CCN(Cc2nnnn2CCc2ccccc2)CC1 75.4%, OC(COc1ccc2c(c1)CCC2)CN1CCN(c2cccc(Cl)c2)CC1 (stereo unspecified) 59.3%, Cc1c(Br)cc(C(=O)N2CCCCCC2)c(C)c1C 96%, O=C(CCN1C(=O)C2C3C=CC(C3)C2C1=O)Nc1ccccc1F (stereo unspecified) 56.5%, Cn1c2ccccc2c2c(C(=O)N3CCN(c4ccc(F)cc4)CC3)cn(C3CCCC3)c(=O)c21 85.8%, Cc1ccc(NC(=S)Nc2ncccc2C)c(C)c1 86.3%, O=C(Nc1nc(-c2ccncc2)cs1)C1COc2ccccc2O1 (stereo unspecified) 96.4%, O=C(Nc1ccncc1)c1c(F)cccc1F 52.4%, CC(C)N(c1ccccc1)c1ncnc(NCCC(=O)O)c1[N+](=O)[O-] 55%, Cc1cccc(N2CCN(C(=O)c3cnn4c(C(F)F)cc(-c5ccccc5)nc34)CC2)c1C 51%, Cc1cc2c(=O)n(C)c(SCC(=O)c3cc4ccccc4o3)nc2s1 85.9%, CCOC(=O)c1c(NC(=O)CCl)sc(C(=O)N(CC)CC)c1C 56.1%, Fc1ccccc1CCNc1nnnn1-c1ccccc1 73.1%, CC1=NN(c2cccc(Cl)c2)C(=O)C12CC(C)=C(C)CS2 (stereo unspecified) 90%, Cc1ccc(NC2(C#N)C(=O)Nc3ccccc32)cc1 (stereo unspecified) 60.3%, Cc1noc(C)c1C(=O)NC(C)c1ccc2c(c1)OCO2 (stereo unspecified) 64.5%, O=S(=O)(Nc1nccs1)c1ccc2c(c1)OCCO2 56.7%, COC(=O)c1ccc(COC(=O)c2c(C)nn(Cc3ccccc3Cl)c2Cl)o1 90.5%, COc1ccc(C(=S)Nc2ccccc2)cc1 65.2%, CCN(CC)C(=O)CSc1nnc(-c2ccc(S(=O)(=O)NCc3ccccc3Cl)cc2)o1 65.4%
